system: VDR:RXRa (NR concentration 270 nM, RXRa partner concentration 90 nM); assay: PBM binding z-score (relative to random genomic background probes); higher = stronger binding; sequences stand for … in GC…GCGATTGACAGCGTAGAATGAAGG
Experimental: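 Protein-binding microarray (Agilent 4x180K custom design, double-stranded 60-nt probes: 5' GC cap, 34-nt variable region, 24-nt constant primer region; full probe sequence given). Purified or IVT nuclear receptor:RXRα heterodimers (3:1 NR:RXRα, mostly 270:90 nM) or homodimers were incubated for 1 h in PBS with 2% milk and no ligand, then detected with Alexa488 antibodies. Fluorescence from o1-orientation probes (~5 replicates averaged) was converted to z-scores against 500 random hg19 background probes. Variable regions are seed direct-repeat (DR0–DR5) sites, all their single-nucleotide variants and half-site ablations.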

Row | Sequence | PBM binding z-score
1 | CCAGACAGGTAAAAGGTAACTCAGTCTGGTACGC | 0.318
2 | CCTACTGGGCAAAAGGTCATTGATTCCAATGCTC | 4.44
3 | GCGACTGGGGCAAAGCAGGTTACCACAAGGTTGG | 0.0392
4 | AGAATGAGGTTATTAAGATCAGGGCATTGCGGTC | 3.01
5 | AATACAGGGTCACTACGCCAGAGTAGGTACGAAT | 4.39
6 | ACTAGTTGGTCAGCTGAGATCACACACAATTCGG | 0.193
7 | AGAATGAGGTTATTAAGATCAGGGTATTGCGGTC | 2.43
8 | GATACAGGGTCAAGACCAGAGTACGCGTATTGAT | 4.33
9 | TCGTGTAGATCAACAGGAGGTTAAGAAAGATCGA | 0.314
10 | CAGCCTAGGTCAGGGCCAGTCTAGGAGGAACGTT | 0.0507
11 | TCGATTAGTTGAAGGGCAACCGACGAGTCCGTTT | 0.389
12 | TCTCGGAGGACACGAAGGACAGAGCTTTCCAGAG | -0.0596
13 | TGAATGAGGTTAAAGAACAGGGAACGTGGCGTCG | 1.12
14 | CCGACAGGGGCATAAGGTTACCATAAGCCAGCCC | 1.1
15 | ACAGACAGGTGAGTGAAGGTAACTCGGCTGGACG | -0.336
16 | GCTAGTTGGTGAGTAAAAGGTCACACACCGGTCG | 3.72
17 | CCTAGCAGGCCAGGGTCACTTAAGCATTTCGCTT | 2.3
18 | TCTTGTAGATCAACAGGAGGTAAAGAAAGATCGA | 0.194
19 | CTCGAAAGGTCGTGCTCACGTGAGTATACCAAAC | 3.23
20 | TCATATAGTTAAAAGGTGAAAGTCGGTGTGGTAA | 1.52

Row | Sequence | PBM binding z-score
21 | GCGACTGGGGCAACAGCAGGTTACCATAACTTAA | -0.189
22 | TGAATGAGGTGATAAGATCAGGGAACGTTGCAAA | -0.169
23 | TAGCCTAGGTCATTCAGGGGACAGTATAGAAAGC | 3.56
24 | CAGCCTAGCTCAGGGCCAGTATAGGAGGAACGTT | -0.907
25 | TCTCGGAGGACACGATGGTCAGAGCTTTCCAGAG | -0.133
26 | TTGCCAAGGTGAAGGTCGTTGATCCCTCTGTAGA | 1.08
27 | GCTTACGGGTCAAAGATTATAGCATGAATAGAAT | 3.28
28 | CATACGGGGTCAGCTAGGCCAGAGTAGGGACGGC | 6
29 | CGAACTAGGTCCGAACAGGACAGTGAAGGATGAT | -0.576
30 | ATCTCTAGTTAAAGATAGTTCAGTGAATGCAAAT | 1.04
31 | AATACAGGGTCATCGTAGACCAGAGTACGCACAG | 5.04
32 | CGAGCTAGGTCAAGGACAGTGAATCTCCGCACGC | 0.904
33 | GCTCCTAGGTCAACTGATGGTCAGCTAAAGCTCG | 2.29
34 | CTACCAAGGTGAACAAGGTCTTTGATTACTATTC | 3.6
35 | ACTAGCAGGCCAAGTTTGGGTCACTTAAACAAAG | 0.715
36 | ACTCACGGGTCAACGAGGTTATAGCACGCGTATA | 7.63
37 | GCTGGGAGGACAAGGTCAGAGCTTTGTCCGTAGA | 1.4
38 | TCTGCTAGGTCGGTTGGTCAGCTAACGAGCTGCC | -0.462
39 | TGAATGAGGTTATAAGATCAGGGATCGTTGCAAA | 0.956
40 | TTACCAAGGCGAGCTGAGGTCGTTGATCCAACTC | 1.63

Reference: the supplement of paper PMC6555819
